Results as given in PubChem BioAssay (Tox21).
Records with an inconclusive call do not appear. Entries that show only a call come without a potency. Active and inactive are the calls of the source. Unless noted, the call rests on the fitted dose curve.

What was measured:
[1] = Nuclear factor erythroid 2-related factor 2/antioxidant responsive element (Nrf2/ARE) small molecule agonists: qHTS cell viability counter screen in human keratinocytes (AID 1919968; active means well fitted curve in the direction sought with a large enough effect in the repeat runs; an effect the other way counts as inactive or inconclusive; further: nearly all actives have a fitted effect of over 55% in size; further: potency means the concentration at half of the fitted maximal effect)
How it was run: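 Fluorescence read-out from CellTiter-Fluor after 1 h at 37 C. Wells held HaCaT-derived ARE-luciferase reporter cells (1,500/well) treated 23 h with DMSO-dissolved compounds. Run in the same wells as the luciferase agonist read.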

[2] = target: Gonadotropin-releasing hormone receptor (Homo sapiens) (UniProt P30968); test: Human gonadotropin-releasing hormone receptor (GnRHR) small molecule agonists, calcium flux assay in GnRHR-HEK293 cells (AID 1920063); further: nearly all actives have a fitted effect of over 35% in size
How it was run: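 Calcium-dye fluorescence, Ex/Em=480/540, recorded every 1 sec over 3 min after compound addition to GnRHR-HEK293 cells. Cells had been seeded 18 hours earlier and dye-loaded for 1 hour at 37 C. Fifteen concentrations, triplicates.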

[3] = target: KiSS-1 receptor (Homo sapiens) (UniProt Q969F8); test: Human kisspeptin (KISS1R) small molecule agonists, calcium flux assay in KISS1R-HEK293 cells (AID 1920064; active means well fitted curve in the direction sought with a large enough effect in the repeat runs; an effect the other way counts as inactive or inconclusive)
How it was run: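 Calcium flux read-out: kinetic fluorescence at Ex/Em=480/540, 1 s intervals over 3 min, after pin-tool compound addition to dye-loaded KISS1R-HEK293 cells. Fifteen concentrations, triplicates.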

[4] = G protein-coupled receptor (GPCR) small molecule agonists, calcium flux assay: HEK293 wild type cell line counter screen (AID 1920065)
How it was run: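 Agonist mode; 18 h seeding at 37 C, 1 h dye load at 37 C; compounds pinned from DMSO, ATP as positive control; kinetic fluorescence 480/540 nm, 3 min, 1 s reads; 15 concentrations, triplicate.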

[5] = p53 small molecule agonists, cell-based qHTS assay with human liver microsomes (AID 1963577)
How it was run: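 p53RE-bla reporter cells were pre-incubated 5 h at 37 C, then treated with compounds plus human liver microsomes (0.5 mg/mL final) and NADPH (0.5 mg/mL final) for 16 h at 37 C. Beta-lactamase activity was read by LiveBLAzer fluorescence after 2 h at room temperature.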

[6] = p53 small molecule agonists, cell-based qHTS assay with rat liver microsomes (AID 1963578)
How it was run: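 p53RE-bla cells were exposed to compounds together with rat liver microsomes (0.5 mg/mL final) and NADPH (0.5 mg/mL final) for 16 h at 37 C, then read by LiveBLAzer beta-lactamase fluorescence after 2 h at room temperature.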

[7] = p53 small molecule agonists, cell-based qHTS assay with human liver microsomes: qHTS cell viability counter screen (AID 1963579); further: nearly all actives have a fitted effect of over 45% in size; further: potency means the concentration at half of the fitted maximal effect
How it was run: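 p53RE-bla cells (4,000/well) were pre-incubated 5 h at 37 C, then given compounds in DMSO plus human liver microsomes (0.5 mg/mL final) and NADPH (0.5 mg/mL final) for 16 h at 37 C. Viability was read by CellTiter-Glo luminescence.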

[8] = p53 small molecule agonists, cell-based qHTS assay with rat liver microsomes: qHTS cell viability counter screen (AID 1963580); further: nearly all actives have a fitted effect of over 45% in size; further: potency means the concentration at half of the fitted maximal effect
How it was run: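 Luminescent ATP readout (CellTiter-Glo, 30 min at room temperature) reports viability of p53RE-bla HCT-116 cells after 16 h at 37 C with test compounds under metabolic activation by rat liver microsomes and NADPH at 0.5 mg/mL final each.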

[9] = p53 small molecule agonists, cell-based qHTS assay: qHTS cell viability counter screen (AID 1963581); further: nearly all actives have a fitted effect of over 45% in size; further: potency means the concentration at half of the fitted maximal effect
How it was run: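 Cytotoxicity read-out: ATP-based luminescence (CellTiter-Glo, 30 min RT) measured in the same wells as the p53 reporter assay, HCT-116 p53RE-bla cells, 16 h compound exposure at 37 C.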

[10] = p53 small molecule agonists, cell-based qHTS assay (AID 1963582; active means well fitted activation curve with a large enough effect in the signal ratio in the repeat runs, not every such curve was filed as active; the % refers to the signal ratio)
How it was run: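 Fluorescence intensity read-out of a beta-lactamase reporter under a p53 response element. Cells were exposed to DMSO-dissolved compounds for 16 h at 37 C, then developed with FRET substrate for 2 h at RT.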

[11] = target: 5-hydroxytryptamine receptor 2A (Homo sapiens) (UniProt P28223); test: 5-hydroxytryptamine receptor 2A (HTR2A) small molecule antagonists, cell-based qHTS assay (AID 1963586); further: nearly all actives have a fitted effect of over 45% in size
How it was run: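 CHO cells stably expressing human HTR2A were plated for 18 h at 37 C, then loaded with calcium dye for 1 h. Compounds were preincubated 5 min at room temperature before DOI (4 nM solution) was added. Kinetic fluorescence was read for 3 min.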

[12] = target: 5-hydroxytryptamine receptor 2A (Homo sapiens) (UniProt P28223); test: 5-hydroxytryptamine receptor 2A (HTR2A) small molecule agonists, cell-based qHTS assay (AID 1963587); further: nearly all actives have a fitted effect of over 30% in size
How it was run: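 HTR2A-CHO cells, plated 18 h at 37 C/5% CO2, dye-loaded 1 h at 37 C; compounds in DMSO added by pin tool (agonist mode). Intracellular calcium flux read as kinetic fluorescence on FDSS over 2 min at 1 s intervals.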

[13] = target: Muscarinic acetylcholine receptor M1 (Homo sapiens) (UniProt P11229); test: Cholinergic receptor muscarinic 1 (CHRM1) small molecule antagonists, cell-based qHTS assay (AID 1963588); further: nearly all actives have a fitted effect of over 40% in size; further: potency means the concentration at half of the fitted maximal effect
How it was run: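 Compounds were tested at 15 concentrations in three independent runs. Dye-loaded CHRM1-CHO cells were exposed 5 min at room temperature before stimulation by acetylcholine added at 50nM. Intracellular calcium was read kinetically on FDSS for 3 min.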

[14] = cAMP Responsive Elements (CRE) small molecule agonists, cell-based qHTS assay (AID 1963590)
How it was run: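 Beta-lactamase reporter readout: LiveBLAzer B/G FRET substrate, 2 h at room temperature, added after 3 h compound treatment of CRE-bla HEK 293T cells at 37 C/5% CO2.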

[15] = target: Beta-2 adrenergic receptor (Homo sapiens) (UniProt P07550); test: Adrenergic beta2 receptor (ADRB2) small molecule antagonists, cell-based qHTS assay (AID 1963592); further: series mostly up to about 92 µM; nearly all actives have a fitted effect of over 50% in size
How it was run: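 Assay format: CHO-ADRB2 cells, 18-20hr seeding at 37C/5% CO2, then compound plus 1nM isoproterenol agonist mix for 0.5hr RT. Homogeneous time-resolved fluorescence cAMP detection after 1hr, expressed as 665/615 nm ratio.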

[16] = target: D(2) dopamine receptor (Homo sapiens) (UniProt P14416); test: Dopamine D2 receptor (DRD2) small molecule agonists, cell-based qHTS assay (AID 1963594); further: nearly all actives have a fitted effect of over 35% in size
How it was run: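 HEK293 cells stably expressing DRD2 were cultured 24 h at 37 C, then given Ro20-1724 (0.1 mM final) and compounds for 10 min at room temperature. NKH477 (200nM) was then added for 30 min. cAMP was read by HTRF.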

[17] = target: D(2) dopamine receptor (Homo sapiens) (UniProt P14416); test: Dopamine D2 receptor (DRD2) small molecule antagonists, cell-based qHTS assay (AID 1963595; active means well fitted inhibition curve with a large enough effect in the signal ratio in the repeat runs, with a control signal flat; the % refers to the signal ratio)
How it was run: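 Antagonist mode in DRD2-HEK293 cells: after compound addition with 0.1 mM Ro20-1724, cells received quinpirole (12 nM) and NKH477 (200 nM) for 30 min at room temperature; HTRF cAMP read after 1 h detection.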

[18] = target: Muscarinic acetylcholine receptor M1 (Homo sapiens) (UniProt P11229); test: Cholinergic receptor muscarinic 1 (CHRM1) small molecule agonists, cell-based qHTS assay (AID 1963589); further: nearly all actives have a fitted effect of over 35% in size
How it was run: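 Calcium flux read-out: kinetic fluorescence at 1 sec intervals after pin-tool compound addition to dye-loaded CHRM1-CHO cells (human M1). Agonist mode; 15 concentrations tested in triplicate independent runs.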

[19] = target: Beta-2 adrenergic receptor (Homo sapiens) (UniProt P07550); test: Adrenergic beta2 receptor (ADRB2) small molecule agonists, cell-based qHTS assay (AID 1963593);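 further: CHO cells stably overexpressing human ADRB2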
How it was run: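 CHO cells stably over-expressing ADRB2 were plated overnight at 37C, then dosed with compounds plus a stimulation mix containing 100uM IBMX and 25uM Ro-20-1724 for 0.5hr at room temperature. cAMP was measured by HTRF competition, 1hr.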

[20] = cAMP Responsive Elements (CRE) small molecule antagonists, cell-based qHTS assay (AID 1963591; active means well fitted inhibition curve with a large enough effect in the signal ratio in the repeat runs, not every such curve was filed as active; the % refers to the signal ratio)
How it was run: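 HEK293T CRE-bla; 18 h preincubation; compound pin-transfer; NKH477 0.25 uM final, 3 h, 37 C; LiveBLAzer FRET substrate 2 h RT.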

D(2) dopamine receptor (Homo sapiens), sequence (P14416 whole entry, looked up): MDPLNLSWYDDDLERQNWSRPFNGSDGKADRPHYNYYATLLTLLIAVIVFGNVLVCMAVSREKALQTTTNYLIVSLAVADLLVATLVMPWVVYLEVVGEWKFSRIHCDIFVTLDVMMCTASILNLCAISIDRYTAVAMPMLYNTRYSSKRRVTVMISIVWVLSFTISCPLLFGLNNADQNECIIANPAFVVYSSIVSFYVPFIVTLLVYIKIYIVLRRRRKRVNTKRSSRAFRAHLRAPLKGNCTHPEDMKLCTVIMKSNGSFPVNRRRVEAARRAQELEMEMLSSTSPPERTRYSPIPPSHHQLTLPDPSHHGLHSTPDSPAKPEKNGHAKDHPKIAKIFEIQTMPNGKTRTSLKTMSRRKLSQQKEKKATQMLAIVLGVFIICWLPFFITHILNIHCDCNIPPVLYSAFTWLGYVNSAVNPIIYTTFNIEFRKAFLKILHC
Muscarinic acetylcholine receptor M1 (Homo sapiens), sequence (P11229 whole entry, looked up): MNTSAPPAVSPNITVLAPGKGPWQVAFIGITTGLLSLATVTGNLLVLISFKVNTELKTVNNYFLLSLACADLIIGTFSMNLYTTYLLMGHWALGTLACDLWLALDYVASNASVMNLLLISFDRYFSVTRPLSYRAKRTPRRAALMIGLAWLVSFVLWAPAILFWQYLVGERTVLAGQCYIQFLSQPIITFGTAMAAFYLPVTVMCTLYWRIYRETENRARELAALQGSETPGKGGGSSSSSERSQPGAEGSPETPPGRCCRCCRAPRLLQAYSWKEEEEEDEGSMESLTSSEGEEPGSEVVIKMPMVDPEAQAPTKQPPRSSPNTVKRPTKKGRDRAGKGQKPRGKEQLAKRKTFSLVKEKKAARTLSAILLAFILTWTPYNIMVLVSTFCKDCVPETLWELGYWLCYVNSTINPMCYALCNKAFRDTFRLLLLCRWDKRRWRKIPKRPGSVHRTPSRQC
Beta-2 adrenergic receptor (Homo sapiens), sequence (P07550 whole entry, looked up): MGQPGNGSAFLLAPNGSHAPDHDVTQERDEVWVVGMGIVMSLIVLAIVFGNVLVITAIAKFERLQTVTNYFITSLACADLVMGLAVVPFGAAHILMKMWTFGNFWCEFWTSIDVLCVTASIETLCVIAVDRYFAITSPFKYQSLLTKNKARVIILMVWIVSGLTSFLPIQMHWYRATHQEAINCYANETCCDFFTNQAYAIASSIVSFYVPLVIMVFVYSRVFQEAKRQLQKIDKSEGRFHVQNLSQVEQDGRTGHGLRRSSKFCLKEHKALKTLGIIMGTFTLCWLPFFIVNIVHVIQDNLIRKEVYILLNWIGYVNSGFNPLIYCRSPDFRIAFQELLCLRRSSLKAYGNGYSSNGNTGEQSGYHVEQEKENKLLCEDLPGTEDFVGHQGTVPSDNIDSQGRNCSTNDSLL
KiSS-1 receptor (Homo sapiens), sequence (Q969F8 whole entry, looked up): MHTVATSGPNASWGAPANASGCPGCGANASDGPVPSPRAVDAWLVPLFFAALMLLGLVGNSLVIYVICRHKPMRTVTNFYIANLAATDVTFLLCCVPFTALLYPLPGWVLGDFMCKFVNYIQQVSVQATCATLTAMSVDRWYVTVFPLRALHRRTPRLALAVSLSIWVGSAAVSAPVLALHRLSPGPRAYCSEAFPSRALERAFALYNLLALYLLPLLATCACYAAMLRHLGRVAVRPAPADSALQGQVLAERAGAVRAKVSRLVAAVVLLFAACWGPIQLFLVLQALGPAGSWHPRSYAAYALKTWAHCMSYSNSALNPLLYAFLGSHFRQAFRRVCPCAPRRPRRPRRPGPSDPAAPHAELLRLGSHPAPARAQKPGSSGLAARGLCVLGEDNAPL
Gonadotropin-releasing hormone receptor (Homo sapiens), sequence (P30968 whole entry, looked up): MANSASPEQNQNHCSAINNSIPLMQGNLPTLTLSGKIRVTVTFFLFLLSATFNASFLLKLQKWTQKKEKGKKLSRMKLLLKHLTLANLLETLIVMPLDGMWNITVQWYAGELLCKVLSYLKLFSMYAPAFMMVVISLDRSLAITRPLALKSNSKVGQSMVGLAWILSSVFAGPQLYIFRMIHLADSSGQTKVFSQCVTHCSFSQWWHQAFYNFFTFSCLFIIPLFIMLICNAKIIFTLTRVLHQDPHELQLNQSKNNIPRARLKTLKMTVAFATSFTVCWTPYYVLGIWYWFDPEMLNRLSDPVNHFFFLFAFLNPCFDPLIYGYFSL
5-hydroxytryptamine receptor 2A (Homo sapiens), sequence (P28223 whole entry, looked up): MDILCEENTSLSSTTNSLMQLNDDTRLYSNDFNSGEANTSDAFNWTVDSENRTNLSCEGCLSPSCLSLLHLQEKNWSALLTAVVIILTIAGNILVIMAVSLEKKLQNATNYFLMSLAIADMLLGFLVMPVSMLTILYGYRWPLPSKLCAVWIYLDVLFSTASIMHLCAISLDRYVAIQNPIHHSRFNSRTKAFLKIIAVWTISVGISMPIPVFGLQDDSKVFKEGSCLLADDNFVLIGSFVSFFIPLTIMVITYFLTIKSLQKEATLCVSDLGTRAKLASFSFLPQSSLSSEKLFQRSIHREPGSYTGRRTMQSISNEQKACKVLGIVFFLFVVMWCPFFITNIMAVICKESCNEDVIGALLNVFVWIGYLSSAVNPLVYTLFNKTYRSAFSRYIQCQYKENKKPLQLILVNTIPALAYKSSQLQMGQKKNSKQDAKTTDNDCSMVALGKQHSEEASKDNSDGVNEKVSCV

Structure (SMILES): O=P(c1ccccc1)(c1ccccc1)c1ccccc1
- Potency [1]: inactive
- Potency [2]: inactive
- Potency [3]: inactive
- Potency [4]: inactive
- Potency [5]: inactive
- Potency [6]: inactive
- Potency [7]: inactive
- Potency [8]: inactive
- Potency [9]: inactive
- Potency [10]: inactive
- Potency [11]: inactive
- Potency [12]: inactive
- Potency [13]: inactive
- Potency [14]: inactive
- Potency [15]: inactive
- Potency [16]: inactive
- Potency [17]: inactive

Structure (SMILES): O=C(OCCOCCOCCOC(=O)c1ccccc1)c1ccccc1
- Potency [1]: inactive
- Potency [2]: inactive
- Potency [3]: inactive
- Potency [4]: inactive
- Potency [5]: inactive
- Potency [6]: inactive
- Potency [7]: inactive
- Potency [8]: inactive
- Potency [9]: inactive
- Potency [10]: inactive
- Potency [12]: inactive
- Potency [13]: inactive
- Potency [18]: inactive
- Potency [15]: inactive
- Potency [19]: inactive
- Potency [16]: inactive
- Potency [17]: inactive

Structure (SMILES): CC(C)COC(=O)c1ccc(O)cc1
- Potency [1]: inactive
- Potency [2]: inactive
- Potency [3]: inactive
- Potency [4]: inactive
- Potency [5]: inactive
- Potency [6]: inactive
- Potency [7]: inactive
- Potency [8]: inactive
- Potency [9]: inactive
- Potency [10]: inactive
- Potency [11]: inactive
- Potency [13]: inactive
- Potency [18]: inactive
- Potency [15]: inactive
- Potency [17]: inactive

Structure (SMILES): C=CCCCCCCC=C
- Potency [1]: inactive
- Potency [2]: inactive
- Potency [3]: inactive
- Potency [4]: inactive
- Potency [5]: inactive
- Potency [6]: inactive
- Potency [7]: inactive
- Potency [8]: inactive
- Potency [9]: inactive
- Potency [10]: inactive
- Potency [11]: inactive
- Potency [12]: inactive
- Potency [14]: inactive
- Potency [20]: inactive
- Potency [15]: inactive
- Potency [16]: inactive
- Potency [17]: inactive

Structure (SMILES): CCCC(=O)OCC
- Potency [1]: inactive
- Potency [2]: inactive
- Potency [3]: inactive
- Potency [4]: inactive
- Potency [5]: inactive
- Potency [6]: inactive
- Potency [7]: inactive
- Potency [8]: inactive
- Potency [9]: inactive
- Potency [10]: inactive
- Potency [11]: inactive
- Potency [13]: inactive
- Potency [18]: inactive
- Potency [20]: inactive
- Potency [15]: inactive
- Potency [16]: inactive
- Potency [17]: inactive

Structure (SMILES): C(=C\c1ccccc1)/CN1CCN(C(c2ccccc2)c2ccccc2)CC1
- Potency [1]: 13.3 µM (active)
- Potency [2]: inactive
- Potency [3]: inactive
- Potency [4]: inactive
- Potency [5]: inactive
- Potency [6]: inactive
- Potency [7]: inactive
- Potency [8]: inactive
- Potency [9]: inactive
- Potency [10]: inactive
- Potency [15]: inactive
- Potency [16]: inactive

Structure (SMILES): CCC(C)Nc1ccc(NC(C)CC)cc1 (stereo not drawn)
- Potency [1]: 3.93 µM (active)
- Potency [2]: inactive
- Potency [3]: inactive
- Potency [4]: inactive
- Potency [5]: inactive
- Potency [6]: inactive
- Potency [7]: 2.08 µM (active)
- Potency [8]: 4.66 µM (active)
- Potency [9]: 10.4 µM (active)
- Potency [10]: inactive
- Potency [11]: inactive
- Potency [13]: 9.6 µM (active)
- Potency [18]: inactive
